One experiment concerns CRL-7250. The experiment can be described thus: Cytotoxic Profiling of Annotated Libraries Using Quantitative High-Throughput Screening (AID 1296008). Also: nearly all actives have a fitted effect of over 60% in size. Also: potency is read from the fitted curve at half-maximal effect. As to max response: % is scaled to controls: 0 for no effect and ±100 for the full control effect. The following applies: Five cell lines viability, CellTiter-Glo ATP luminescence, 48-72 h; max response: stronger effect = lower value. Summed up:
(§1)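 Compounds were pin-transferred onto cells and incubated 48 or 72 hr at 37 degree Celsius, 95% humidity. CellTiter-Glo was added, plates sat 10 min at room temperature, then ATP-coupled luminescence was imaged as the viability read-out.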

The test system of a further experiment is HEK293. Described as above. The following applies: Five cell lines viability, CellTiter-Glo ATP luminescence, 48-72 h; max response: stronger effect = lower value. Summed up: as §1
Experiment [1] deals with HaCat. The description is as above. The following applies: Five cell lines viability, CellTiter-Glo ATP luminescence, 48-72 h; max response: stronger effect = lower value. Summed up:
as §1

Experiment [2] concerns NIH3T3. Described as above. The conditions noted are these: Five cell lines viability, CellTiter-Glo ATP luminescence, 48-72 h; max response: stronger effect = lower value. In outline:
as §1

For the next experiment, the system named is MCC-13. The experiment can be described thus: qHTS assay to identify novel small-molecules to repurpose for Merkel cell carcinoma treatment (AID 1296009). Also: nearly all actives have a fitted effect of over 60% in size. Also: potency is read from the fitted curve at half-maximal effect. The following applies: MCC and control cell lines, CellTiter-Glo viability, 72 h; series mostly up to 46 µM. Summed up: (§2)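 Cells exposed to NPC (8-point) and MIPE (11-point) compound dilutions for 72 hr at 37 degree celsius; viability read by CellTiter-Glo luminescence, normalized to no-cell and DMSO in-plate controls.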

The subject of a further experiment is MCC-26. The description is as above. The following applies: MCC and control cell lines, CellTiter-Glo viability, 72 h; series mostly up to 46 µM. Summed up:
as §2

For a further experiment, the system named is UISO. The description is as above. The conditions noted are these: MCC and control cell lines, CellTiter-Glo viability, 72 h; series mostly up to 46 µM. Summed up:
as §2

The test system of a further experiment is C33A. Kind of experiment: Primary qHTS to identify gynecologic anti-cancer compounds using libraries of approved drugs and bioactive compounds (AID 1345084). Also: nearly all actives have a fitted effect of over 55% in size. Also: potency is read from the fitted curve at half-maximal effect. The following applies: Gynecologic cancer cell panel viability, ATPlite luminescence, 48 h; series mostly up to 57.5 µM. Summed up:
(§3)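 Cell viability after 48 h drug treatment, ATPlite luminescence readout; five doses.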

The subject of a further experiment is CASKI. Described as above. The conditions noted are these: Gynecologic cancer cell panel viability, ATPlite luminescence, 48 h; series mostly up to 57.5 µM. In outline: as §3
The subject of another experiment is Es-2. The description is as above. The conditions noted are these: Gynecologic cancer cell panel viability, ATPlite luminescence, 48 h; series mostly up to 57.5 µM. Summed up: as §3
The next experiment relates to HeLa. The experiment is described as above. The conditions noted are these: Gynecologic cancer cell panel viability, ATPlite luminescence, 48 h; series mostly up to 57.5 µM. Summed up:
as §3

Another experiment relates to W2. The experiment can be described thus: qHTS profiling for inhibitors of Plasmodium falciparum proliferation (AID 504749). The conditions noted are these: P. falciparum in erythrocytes, SYBR Green DNA, 72 h; series mostly up to 28.7 µM. In outline:
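P. falciparum-infected erythrocytes (0.3% parasitemia, 2.5% hematocrit final) were exposed to compounds for 72 h at 37 C in 5% CO2, then lysed with SYBR Green buffer overnight at room temperature; parasite DNA fluorescence was normalized to artemisinin and DMSO controls.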

A further experiment has as its system MKL-1. Kind of experiment: qHTS assay to identify novel small-molecules to repurpose for Merkel cell carcinoma treatment (AID 1296009). Also: nearly all actives have a fitted effect of over 60% in size. Also: potency is read from the fitted curve at half-maximal effect. The conditions noted are these: MCC and control cell lines, CellTiter-Glo viability, 72 h; series mostly up to 46 µM. In outline: as §2
The subject of the next experiment is MKL-2. Described as above. The following applies: MCC and control cell lines, CellTiter-Glo viability, 72 h; series mostly up to 46 µM. Summed up: as §2
A further experiment relates to WaGa. The experiment is described as above. The following applies: MCC and control cell lines, CellTiter-Glo viability, 72 h; series mostly up to 46 µM. Summed up: as §2
The next experiment concerns CAOV3. Kind of experiment: Primary qHTS to identify gynecologic anti-cancer compounds using libraries of approved drugs and bioactive compounds (AID 1345084). Also: nearly all actives have a fitted effect of over 55% in size. Also: potency is read from the fitted curve at half-maximal effect. The following applies: Gynecologic cancer cell panel viability, ATPlite luminescence, 48 h; series mostly up to 57.5 µM. Summed up: as §3
A further experiment relates to HEK293T. The experiment can be described thus: qHTS assay to identify novel small-molecules to repurpose for Merkel cell carcinoma treatment (AID 1296009). Also: nearly all actives have a fitted effect of over 60% in size. Also: potency is read from the fitted curve at half-maximal effect. The following applies: MCC and control cell lines, CellTiter-Glo viability, 72 h; at 44.8 µM (top of the series) unless noted. Summed up:
as §2

Another experiment relates to KB-3-1. The experiment can be described thus: Cytotoxic Profiling of Annotated Libraries Using Quantitative High-Throughput Screening (AID 1296008). Also: nearly all actives have a fitted effect of over 60% in size. Also: potency is read from the fitted curve at half-maximal effect. As to max response: % is scaled to controls: 0 for no effect and ±100 for the full control effect. The following applies: Five cell lines viability, CellTiter-Glo ATP luminescence, 48-72 h; max response: stronger effect = lower value. Summed up: as §1
The test system of experiment [3] is HACAT. The experiment can be described thus: qHTS assay to identify novel small-molecules to repurpose for Merkel cell carcinoma treatment (AID 1296009). Also: nearly all actives have a fitted effect of over 60% in size. Also: potency is read from the fitted curve at half-maximal effect. The conditions noted are these: MCC and control cell lines, CellTiter-Glo viability, 72 h; at 44.8 µM (top of the series) unless noted. In outline:
as §2

Experiment [4] concerns NIH3T3. The description is as above. The conditions noted are these: MCC and control cell lines, CellTiter-Glo viability, 72 h; at 44.8 µM (top of the series). In outline: as §2

Results filed as inconclusive are left out. A number with no mark means an inactive call. Activity calls are given as the source filed them. Calls follow the shape of the dose curve; as a rule, active = well fitted curve in the direction sought with a large enough effect; inconclusive = small, poorly fitted or top-dose-only effect, or another doubt; inactive = no such curve, though single readings can be large; an effect the other way counts as inactive or inconclusive.

`C#C[C@]1(OC(C)=O)CC[C@H]2[C@@H]3CCC4=C/C(=N/O)CC[C@@H]4[C@H]3CC[C@@]21CC`: the values for the max response in the experiment on CRL-7250, in the experiment with HaCat [1] and in the experiment with NIH3T3 [2] were -7.16%, 2.29% and 2.39%, respectively. Besides, the results for the Potency in the experiment on HEK293, in the experiment with UISO and in the experiment on HeLa were 13.3 µM (active), 29.9 µM (active) and 4.47 µM (active), respectively. Also, the Potency result with MCC-13, in the experiment on MCC-26, in the experiment on C33A, in the experiment on CASKI and in the experiment on Es-2 was “inactive” throughout.

Take `CC(=O)NC(=O)c1ccccc1O`: the Potency entry in the experiment on W2, with MCC-13, with MKL-1, with MKL-2, with UISO and in the experiment with WaGa was “inactive” in each case. For the same molecule, the Potency entry in the experiment with C33A, in the experiment on CAOV3, in the experiment with CASKI, with Es-2 and in the experiment on HeLa was “inactive” throughout. Moreover, the max response with CRL-7250 was -3.82%; in the experiment on HEK293, -1.84%; in the experiment with HaCat [1], -6.77%; with NIH3T3 [2] it was 0.511%.

With `CC(=O)Nc1ncc([N+](=O)[O-])s1`, the Potency entry in the experiment on W2, in the experiment with MCC-13, in the experiment with MCC-26, with MKL-1, with MKL-2 and in the experiment with UISO was “inactive” in each case. Also, the Potency result with WaGa, in the experiment on C33A, in the experiment with CASKI, in the experiment with Es-2 and in the experiment on HeLa was “inactive” in each case. The max response in the experiment with CRL-7250 was 2.19%; in the experiment on HEK293, 0.687%; in the experiment on HaCat [1], 4.2%; in the experiment with NIH3T3 [2], 4.2%.

Regarding `O=C(O)Cc1csc(-c2ccc(Cl)cc2)n1`, the Potency result with W2, with MCC-13, with MCC-26, in the experiment with MKL-1, in the experiment on MKL-2 and in the experiment with UISO was “inactive” each time. For the same molecule, the Potency result in the experiment on WaGa, with C33A, with CAOV3, with CASKI, in the experiment with Es-2 and in the experiment with HeLa was “inactive” in each case. The max response was -17.8% in the experiment with CRL-7250, -0.458% in the experiment with HEK293, -16.3% in the experiment on HaCat [1] and 1.14% with NIH3T3 [2].

`CCCCN=C(N)N=C(N)N`: the Potency entry with W2, in the experiment on MCC-13, with MCC-26, in the experiment on MKL-1, in the experiment on MKL-2 and in the experiment on UISO was “inactive” each time. Also, the Potency entry in the experiment with C33A, with CASKI, with Es-2 and in the experiment on HeLa was “inactive” throughout. For the same molecule, the max response with CRL-7250 is 1.78%; in the experiment with HaCat [1], 2.62%; in the experiment with NIH3T3 [2] it was -1.41%. The call in the experiment on HEK293 and in the experiment on HEK293T was inactive.

As to `CC(=O)NCCCCCC(=O)O`, the Potency entry with W2, with MCC-13, with MKL-1, in the experiment with MKL-2, in the experiment on UISO and in the experiment on WaGa was “inactive” each time. Also, the Potency entry in the experiment with C33A, in the experiment with CASKI, with Es-2 and in the experiment on HeLa was “inactive” in each case. The max response in the experiment with CRL-7250 was -1.79%; with HEK293 it was 1.53%; with HaCat [1] it was -2.92%; with KB-3-1, 0.772%; in the experiment with NIH3T3 [2], -7.1%.

Regarding `OCc1ccccn1`, the Potency entry in the experiment on W2, in the experiment on MCC-13, with MCC-26, in the experiment on MKL-1, in the experiment on MKL-2 and in the experiment on UISO was “inactive” in each case. Also, the Potency result in the experiment on WaGa, with C33A, in the experiment with CAOV3, with CASKI, in the experiment with Es-2 and in the experiment on HeLa was “inactive” each time. Further, the max response with CRL-7250 is -1.84%; in the experiment with HEK293, -1.39%; in the experiment on NIH3T3 [2] it was -14.5%. The molecule was called inactive in the experiment with HaCat [1] and with HACAT [3].

`CC(=O)Nc1ccc(S(=O)(=O)Nc2ccc([N+](=O)[O-])cc2)cc1`: the Potency entry in the experiment on W2, with MCC-13, with MCC-26, in the experiment with MKL-1, in the experiment on MKL-2 and in the experiment on UISO was “inactive” each time. Further, the Potency entry in the experiment with C33A, in the experiment with CAOV3, with CASKI, with Es-2 and in the experiment on HeLa was “inactive” in each case. The max response in the experiment on CRL-7250 was -4.42%; with HEK293, -4.06%; in the experiment with NIH3T3 [2], 3.15%. Further, the result with HaCat [1] and in the experiment on HACAT [3] was inactive.

Regarding `NS(=O)(=O)Cc1noc2ccccc12`, the Potency result in the experiment with W2, in the experiment with MCC-13, in the experiment on MCC-26, in the experiment with MKL-1, with MKL-2 and in the experiment on UISO was “inactive” in each case. Also, the Potency result with WaGa, in the experiment with C33A, in the experiment with CAOV3, with CASKI, with Es-2 and with HeLa was “inactive” each time. For the same molecule, the max response in the experiment with CRL-7250 was 0.547%; in the experiment with HEK293 it was -4.5%; in the experiment on HaCat [1], 1.67%; with NIH3T3 [2], 0.477%.

On to `CCOc1ccccc1C(N)=O`, for which the Potency result with W2, in the experiment on MCC-13, in the experiment with C33A, in the experiment with CAOV3, in the experiment with CASKI and with Es-2 was “inactive” in each case. Further, in the experiment on HeLa, the Potency entry was “inactive”. Moreover, the result in the experiment on CRL-7250, with NIH3T3 [2] and in the experiment on NIH3T3 [4] was inactive. In addition, the max response in the experiment with HEK293 was -2.36%; with HaCat [1], 1.44%; with KB-3-1 it was -15.7%.

The record behind these values is PubChem BioAssay (NCATS).
